In PubChem BioAssay (NCATS):
Results filed as inconclusive are left out. Where a call stands in place of a potency, no number is given. Activity calls are given as the source filed them. Calls come from the whole dose curve; as a rule, active = well fitted inhibition curve with a large enough effect; inconclusive = small, poorly fitted or top-dose-only effect; inactive = flat fitted curve, though single readings scatter.

Columns and labels:
[1] = target: Luciferin 4-monooxygenase (Photinus pyralis) (UniProt P08659); assay: Biochemical firefly luciferase enzyme assay for NPC (AID 624030);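 note: purified P. pyralis luciferase at 10 nM with luciferin and ATP substrate; nearly all actives have a fitted effect of over 70% in size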
How it was run: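 Counter-screen for direct inhibition of the luciferase enzyme by approved-drug library compounds, run at 10 nM enzyme in 50 mM Tris acetate (final). Luminescence was read within 5 min of enzyme-buffer addition and normalized to PTC124 versus DMSO (0%).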

[2] = tested on: 3D7; assay: qHTS profiling for inhibitors of Plasmodium falciparum proliferation (AID 504749); note: nearly all actives have a fitted effect of over 60% in size; note: potency is the fitted concentration of half-maximal effect; conditions: P. falciparum in erythrocytes, SYBR Green DNA, 72 h; series mostly up to 28.7 µM
How it was run: (§1)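 Fluorescence of SYBR Green-bound parasite DNA, read at 485/535 nm, served as the growth measure. Infected erythrocytes were cultured with compound 72 h; artemisinin (0.29 uM) and DMSO wells defined the normalization range.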

[3] = tested on: C2A; assay: as above; conditions: P. falciparum in erythrocytes, SYBR Green DNA, 72 h; series mostly up to 28.7 µM
How it was run: as §1

[4] = tested on: CP194; assay: as above; conditions: P. falciparum in erythrocytes, SYBR Green DNA, 72 h; series mostly up to 28.7 µM
How it was run: as §1

[5] = tested on: CP201; assay: as above; conditions: P. falciparum in erythrocytes, SYBR Green DNA, 72 h; series mostly up to 28.7 µM
How it was run: as §1

[6] = tested on: CP217; assay: as above; conditions: P. falciparum in erythrocytes, SYBR Green DNA, 72 h; series mostly up to 28.7 µM
How it was run: as §1

[7] = tested on: CP237; assay: as above; conditions: P. falciparum in erythrocytes, SYBR Green DNA, 72 h; series mostly up to 28.7 µM
How it was run: as §1

[8] = tested on: CP260; assay: as above; conditions: P. falciparum in erythrocytes, SYBR Green DNA, 72 h; series mostly up to 28.7 µM
How it was run: as §1

[9] = tested on: CP266; assay: as above; conditions: P. falciparum in erythrocytes, SYBR Green DNA, 72 h; series mostly up to 28.7 µM
How it was run: as §1

[10] = tested on: CP268; assay: as above; conditions: P. falciparum in erythrocytes, SYBR Green DNA, 72 h; series mostly up to 28.7 µM
How it was run: as §1

[11] = tested on: CP325; assay: as above; conditions: P. falciparum in erythrocytes, SYBR Green DNA, 72 h; series mostly up to 28.7 µM
How it was run: as §1

[12] = tested on: Dd2; assay: as above; conditions: P. falciparum in erythrocytes, SYBR Green DNA, 72 h; series mostly up to 28.7 µM
How it was run: as §1

[13] = tested on: ECU; assay: as above; conditions: P. falciparum in erythrocytes, SYBR Green DNA, 72 h; series mostly up to 28.7 µM
How it was run: as §1

[14] = tested on: FAB9; assay: as above; conditions: P. falciparum in erythrocytes, SYBR Green DNA, 72 h; series mostly up to 28.7 µM
How it was run: as §1

[15] = tested on: ICS; assay: as above; conditions: P. falciparum in erythrocytes, SYBR Green DNA, 72 h; series mostly up to 28.7 µM
How it was run: as §1

[16] = tested on: JCK; assay: as above; conditions: P. falciparum in erythrocytes, SYBR Green DNA, 72 h; series mostly up to 28.7 µM
How it was run: as §1

[17] = tested on: N140; assay: as above; conditions: P. falciparum in erythrocytes, SYBR Green DNA, 72 h; series mostly up to 28.7 µM
How it was run: as §1

[18] = tested on: P93_24; assay: as above; conditions: P. falciparum in erythrocytes, SYBR Green DNA, 72 h; series mostly up to 28.7 µM
How it was run: as §1

[19] = tested on: PC49; assay: as above; conditions: P. falciparum in erythrocytes, SYBR Green DNA, 72 h; series mostly up to 28.7 µM
How it was run: as §1

[20] = tested on: SC27B; assay: as above; conditions: P. falciparum in erythrocytes, SYBR Green DNA, 72 h; series mostly up to 28.7 µM
How it was run: as §1

Luciferin 4-monooxygenase (Photinus pyralis), sequence (P08659 whole entry, looked up): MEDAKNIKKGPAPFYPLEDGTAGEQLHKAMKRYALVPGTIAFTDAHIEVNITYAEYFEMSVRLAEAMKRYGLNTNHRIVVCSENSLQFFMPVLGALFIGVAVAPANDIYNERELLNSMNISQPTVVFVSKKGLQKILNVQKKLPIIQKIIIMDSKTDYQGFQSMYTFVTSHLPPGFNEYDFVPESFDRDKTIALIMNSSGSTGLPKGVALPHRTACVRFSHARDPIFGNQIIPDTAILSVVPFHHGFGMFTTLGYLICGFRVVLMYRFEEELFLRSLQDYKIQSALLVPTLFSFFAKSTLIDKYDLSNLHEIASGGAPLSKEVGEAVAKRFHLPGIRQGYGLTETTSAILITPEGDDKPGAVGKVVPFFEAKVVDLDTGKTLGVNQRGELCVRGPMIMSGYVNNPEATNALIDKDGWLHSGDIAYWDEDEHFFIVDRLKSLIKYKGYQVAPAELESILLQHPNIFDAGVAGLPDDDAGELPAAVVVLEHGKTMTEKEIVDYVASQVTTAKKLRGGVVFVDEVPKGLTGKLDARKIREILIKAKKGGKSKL

SMILES | Potency [1] | Potency [2] | Potency [3] | Potency [4] | Potency [5] | Potency [6] | Potency [7] | Potency [8] | Potency [9] | Potency [10] | Potency [11] | Potency [12] | Potency [13] | Potency [14] | Potency [15] | Potency [16] | Potency [17] | Potency [18] | Potency [19] | Potency [20]
C/C=C\c1ccc(OC)cc1 | inactive | inactive | inactive | inactive | inactive | inactive | inactive | inactive | inactive | inactive | inactive | inactive | inactive | inactive | inactive | inactive | inactive | inactive | inactive | inactive
CC(=O)O[C@@]12CO[C@@H]1C[C@H](O)[C@@]1(C)C(=O)[C@H](O)C3=C(C)[C@@H](OC(=O)C(O)[C@@H](NC(=O)OC(C)(C)C)c4ccccc4)C[C@@](O)([C@@H](OC(=O)c4ccccc4)[C@H]21)C3(C)C (stereo partly drawn) | inactive | 25.1 nM (active) | 31.6 nM (active) | 67.5 nM (active) |  | 44.7 nM (active) | 17.8 nM (active) | 25.1 nM (active) |  |  |  | 10 nM (active) | 63.1 nM (active) |  | 112 nM (active) | inactive | 89.1 nM (active) | 56.2 nM (active) |  | 199 nM (active)
NC1=NC(S)C2N=CN=C2N1 (stereo not drawn) |  | inactive | inactive | inactive | inactive | inactive | inactive | inactive | inactive | inactive | inactive | inactive | inactive | inactive | inactive | inactive | inactive | inactive | inactive | inactive
COc1cc([C@@H]2c3cc4c(cc3[C@@H](O[C@@H]3O[C@@H]5CO[C@@H](C)O[C@H]5[C@H](O)[C@H]3O)[C@H]3COC(=O)[C@H]23)OCO4)cc(OC)c1OP(=O)(O)O | inactive |  |  |  |  |  |  |  |  |  |  |  |  |  |  |  |  |  |  | 
C1OCOCO1 | inactive | inactive | inactive |  | inactive | inactive | inactive | inactive | inactive | inactive | inactive | inactive | inactive | inactive | inactive | inactive | inactive | inactive | inactive | inactive
